Screening data as filed in PubChem BioAssay.
An excerpt weighted towards active compounds, which were near 4.3% of everything screened.
FAS-TE inh = FAS thioesterase (human) inhibition. P49327. recombinant FAS-TE, OMFH fluorogenic substrate, fluorescence endpoint. inhibition, % at 15 µM. hit rate 0.67% among 360,000. AID 602261;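 active means compounds whose normalised, plate-corrected inhibition of enzyme fluorescence in the single-dose primary screen is 50% or more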;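 further: 0% = DMSO with enzyme and 100% = substrate without enzyme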
GRIN3A LBD mod = modulates the human NR3A ligand-binding domain; hit rate 2.5% among 340,000; NR3A LBD differential scanning fluorimetry, Tm shift; 0% = protein alone, 100% = glycine-bound protein; Tm shift relative to glycine control, % at 25 µM;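 active means melting temperature shift of at least 10% of the positive control shift, at one fixed dose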
NadD inh = inhibitors of Staphylococcus aureus NadD; purified NadD enzyme, colorimetric absorbance read-out; inhibition, % at 20 µM; hit rate 0.78% among 360,000; AID 602399; in the data active means inhibition above about 26%
rCAG binder = r(CAG) repeat RNA binding. TO-PRO-1 dye displacement fluorescence. inhibition, % at 3 µM. hit rate 1.3% among 370,000. AID 651821;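 active means inhibition above the plate cutoff, the mean of all test compounds on that plate plus 3 SD, cut at about 35% in these data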;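 further: 0% = DMSO alone and 100% = 100 µM mitoxantrone as full dye displacement; higher means more dye released from RNA so lower well fluorescence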
* = called active by the depositor; nt = no result given.

SMILES	FAS-TE inh	GRIN3A LBD mod	NadD inh	rCAG binder
CSc1ccc(C2=C/C(=C3/SC(=S)NC3=O)c3ccccc3O2)cc1	0	-5	38*	2
C[C@@H]1CNC(=O)c2c(C(=O)N(C)Cc3ccccc3)ncn21	nt	nt	nt	0
Cc1occc1-c1nnc(SCC(=O)N2CCN(c3ncccn3)CC2)n1-c1ccccc1	nt	nt	nt	2
CCNC(=O)N(C)[C@H]1C[C@H]2c3[nH]c4c(-c5ccccc5)cccc4c3CCN2C(=O)[C@H]1[C@H](C)O	nt	nt	nt	4
COc1ccc(/C=N/NS(=O)(=O)c2ccc(F)cc2)cc1COc1cc(F)ccc1[N+](=O)[O-]	13	11*	14	12
CCOC(=O)N1CCN(C(=O)C[C@H]2C[C@@]3(C(=O)OC)C(=C[C@H](C(C)C)O[C@@H]3C3CC3)N(Cc3ccc4c(c3)OCO4)C2=O)CC1	nt	nt	nt	2
C(#CC1=CCCCC1)CNCC1CC1	nt	nt	nt	1
CCOC(=O)c1c(C)n(-c2ccc(C)cc2)c2c(C(C(C)=O)C(=O)O)c(Br)c(O)c(O)c12 (centres undefined)	1	20*	13	11
O=S(=O)(c1ccccc1)c1cnn2c(C(F)(F)F)cc(-c3ccccc3)nc12	-3	-2	5	-1
CCn1c(=O)c(-c2cc(=O)[nH][nH]2)c(O)c2ccccc21	-6	-2	-2	6
O=C(Nc1sc2c(c1C(=O)O)CCCC2)c1ccccc1Cl	-1	-3	0	20
c1ccc(-c2cc(-c3ccncc3)nc3ccc4ccccc4c23)cc1	33	22*	6	3
COCC(=O)Nc1ccc(S(=O)(=O)Nc2cc(C)nc(C)n2)cc1	-4	-2	-2	nt
O=C(N/N=C/c1c[nH]c2ccccc12)c1ccc(Br)cc1	7	30*	-4	7
c1ccc(Sc2ncnc3c2oc2ccccc23)cc1	9	34*	-2	nt
Cc1ccc(NC(=O)c2cccc(NC(=O)/C=C/c3ccco3)c2)cc1C	15	15*	15	33
[NH-]c1ncnc2c1N=C[N+]2=CC=CCO	-7	14*	2	-1
CN(C)CCCC(C)(O)C(Cc1ccccc1)c1ccccc1 (centres undefined)	-15	14*	-10	2
CCN(Cc1ccccc1)c1ccc(/C=N/NS(=O)(=O)c2cccc([N+](=O)[O-])c2)cc1	24	10*	7	6
C=CCN1C(=O)[C@@H](CC(=O)N2CCSCC2)[C@]2(C(=O)OC)CCCCC=C12	nt	nt	nt	7
O=C(COC(=O)c1ccc([N+](=O)[O-])cc1)NC1CCCC1	7	-3	-4	1
COC(=O)[C@]12C=CCN1[C@H](c1ccc(Cl)cc1)c1c(c3ccccc3n1S(=O)(=O)c1ccc(C)cc1)C2	nt	nt	nt	26
CCOC(=O)c1c(-c2cc(OC)c(OC)c(OC)c2)csc1NC(=O)c1ccccc1	23	nt	-5	4
CCC1CCc2c(sc(NC(=O)C3c4ccccc4Oc4ccccc43)c2C(N)=O)C1 (centres undefined)	24	17*	11	8
Cc1ccc(S(=O)(=O)Nc2ccccc2C=NNC(=O)c2ccncc2)cc1	-4	nt	-2	7
SMILES	FAS-TE inh	GRIN3A LBD mod	NadD inh	rCAG binder
COc1cc(/C=C/C(=O)/C=C(O)/C=C/c2ccc(O)c(OC)c2)ccc1O	-1	27*	25	21
COC(=O)[C@]12C[C@H](CC(=O)NCCc3ccccc3OC)C(=O)N(CCc3ccc(OC)c(OC)c3)C1=C[C@H](C(C)C)O[C@@H]2C1CC1	nt	nt	nt	3
CNC(=S)SCCOc1ccccc1C	4	15*	-8	-2
COC(=O)c1c(NC(=O)Nc2ccc(Cl)cc2)sc(C)c1C	-6	-10	6	2
CCOC(=O)c1cc(C)n(S(=O)(=O)c2ccc(C)cc2)c1C	17	14*	-4	-2
O=C(CCCN1C(=O)/C(=C/c2ccc3c(c2)OCO3)SC1=S)Nc1ccc(C(=O)O)cc1	-6	-1	4	29
O=S1(=O)c2ccc(Br)cc2OC2CCCC[C@@H]2N1Cc1ccccc1 (some centres undefined)	nt	nt	nt	5
COc1cc(C)ccc1S(=O)(=O)NC(=O)C1(C)CCN1C(=O)Cc1ccc(C(C)(C)C)cc1 (centres undefined)	-5	nt	-1	28
N#Cc1ccc(S(=O)(=O)N2CCc3[nH]c4ccc(F)cc4c3C2)cc1	13	11*	-4	12
O=C(Nc1ccc2nc(-c3ccccc3)[nH]c2c1)c1ccco1	-4	10	0	1
COc1ccc(Cn2ccc3ccc(-c4ccc5ccn(Cc6ccccc6)c5c4)cc32)cc1	nt	nt	nt	18
COc1ccc(NC(=O)CSc2ncnc3c2sc2ccccc23)c(OC)c1	-2	16*	-9	-1
COC(=O)N1C(=O)[C@@](c2ccccc2)(C(C)C)N1C(=O)OC	1	-3	1	nt
Cc1ccc(O)c(-c2cc(C(=O)Nc3ccc(S(=O)(=O)N4CC(C)OC(C)C4)cc3)[nH]n2)c1 (centres undefined)	0	35*	7	23
Cc1onc(-c2ccccc2)c1C(=O)OCC(=O)Nc1cccc(Cl)c1	41	13*	-16	2
O=C(N/N=C/C=C/c1ccco1)c1ccncc1	-3	-1	9	8
CN(c1ccc(OCC(=O)Nc2ccccc2C(=O)O)cc1)S(=O)(=O)c1ccc(Cl)cc1	1	-13	4	55*
O=C1CC(C(=O)Nc2ccc(Cl)cc2)n2ncnc2N1 (centres undefined)	-6	1	-6	6
COc1ccc(C(=O)OCCCN(C)C2CN(Cc3cn(Cc4ccc([N+](=O)[O-])cc4)nn3)S(=O)(=O)C2)cc1OC (centres undefined)	nt	nt	nt	8
O=C(NCc1ccc2c(c1)OCO2)Nc1cccc(Cl)c1	29	-5	-5	1
O=[N+]([O-])c1ccc(NN=Cc2cccc3ccccc23)cc1	-6	34*	-3	6
CCOC(=O)C1=C(C)N=c2s/c(=C\c3cccc(OCC(=O)O)c3)c(=O)n2C1c1ccccc1OC (centres undefined)	6	2	9	10
Cc1ccc(NC(=O)COc2ccc(/C=N/NC(=O)CSCc3ccccc3)cc2)cc1	-4	18*	-1	2
Cc1cc(N/N=C/c2c[nH]c3ccccc23)c2ccccc2n1	8	-2	-5	0
Oc1ccc(/C=C/c2ccc3ccccc3n2)cc1	2	19*	4	7
SMILES	FAS-TE inh	GRIN3A LBD mod	NadD inh	rCAG binder
COc1ccc(CCN(Cc2nc(-c3ccccc3)no2)Cc2nc(-c3ccccc3)no2)cc1OC	24	16*	9	-2
COc1ccc2[nH]c(=O)cc(C(=O)O)c2c1	-8	1	15	8
COc1ccc(S(=O)(=O)Nc2cccc3c2O[C@H](CN(C)C(=O)NC(C)C)[C@@H](C)CN([C@H](C)CO)C3=O)cc1	-12	16*	6	-3
C/C(=N\Nc1ncc(Cl)cc1Cl)c1ccc2c(c1)OCO2	5	0	-2	1
Cc1ccc(N(CC(=O)Nc2ccc(F)c(Cl)c2)S(=O)(=O)c2c(C)noc2C)cc1	32	11*	0	3
CCOc1ccc(C(=O)NC(=S)Nc2cccc(NC(=O)c3ccco3)c2)cc1[N+](=O)[O-]	28	16*	12	20
CC(C)Oc1ccc(Br)cc1C(=O)N/N=C/c1c[nH]c2ccccc12	15	11*	6	17
CCCNC(=O)N1[C@@H](CO)[C@H](c2ccc(C3=CCCC3)cc2)[C@@H]1CN(CC)S(=O)(=O)c1ccccc1[N+](=O)[O-]	nt	nt	nt	10
CCOC(=O)[C@H]1[C@H]2COc3ccc(Br)cc3[C@@H]2N2C(=O)c3cc(F)c(F)cc3NC(=O)[C@@]12C	41	-18	6	0
O=C(CCCCC(=O)Nc1c(I)cc(I)c(C(=O)O)c1I)Nc1c(I)cc(I)c(C(=O)O)c1I	-6	1	0	4
COc1ccc(NC(=O)N(C)C[C@H]2Oc3c(NC(=O)NC(C)C)cccc3C(=O)N([C@H](C)CO)C[C@@H]2C)cc1	-12	1	-2	-4
O[C@H](COc1ccc(C(F)(F)F)cc1)CN1CCC(C(O)(c2ccccc2)c2ccccc2)CC1	nt	nt	nt	-2
